Inconclusive results are not listed. Entries that show only a call come without a potency. Active and inactive are the calls of the source. The call rests on the fitted dose curve; in most records, active means well fitted cell-killing curve with a large enough effect in the repeat runs; inconclusive means weak or mixed curves, or effect the other way; inactive means no such curve, though single readings can be large or run the other way.
Potency means the concentration at half of the fitted maximal effect.

The experiment is described as follows: qHTS assay to identify small molecule antagonists of the sonic hedgehog signaling (Shh) pathway - cell viability counter screen (AID 1259367). Further: nearly all actives have a fitted effect of over 55% in size. The following applies: NIH/3T3 Gli1-Luc viability, CellTiter-Fluor, 24 h; series mostly up to 92.4 µM. The text has this: National Center for Advancing Translational Sciences [NCATS]
NIH Chemical Genomics Center [NCGC]
U.S. Environmental Protection Agency [EPA]
National Institutes of Environmental Health Sciences [NIEHS]
National Toxicology Program [NTP]
U.S. Food and Drug Administration [FDA]
The sonic hedgehog (Shh) pathway is essential for normal embryonic development. Dysregulation of the Shh pathway can cause severe developmental defects in organs. Therefore chemicals that interfere with the pathway are potential developmental toxicants. A cell line designated 3T3Gli1-Luc (DMB/OARSA/CFSAN/FDA, Laurel, MD), a NIH/3T3 derived clone containing stably integrated Gli1-Luc reporter is used to detect chemical interference of the Shh pathway, by changes in the expression of the firefly Luc gene under the control of the Gli1 transcriptional response element. This cell line was used to screen Tox21 libraries for identifying and prioritizing the potential developmental toxicants that interfere Shh pathway. Conditioned medium-stimulated mode was used to screen for chemicals inhibiting Shh signaling. The cytotoxicity of the compounds was tested in parallel by measuring the cell viability using CellTiter-Fluor assay system (Promega, Madison, WI) in the same wells.
Tox21 Assay Protocol Summary:
3T3 Gli1-Luc cells were dispensed at 2,000 per well in 5uL of culture medium into white solid bottom 1536-well plates (Greiner Bio-One, Monroe, NC) using a Multidrop Combi (Thermo Scientific, Waltham, MA) dispenser. The assay plates were incubated at 37 C and 5% CO2 for 4hr, and then 23nL of compounds dissolved in DMSO and positive control were transferred using a Pintool station (Wako, San Diego, CA). The compound transfer was followed by the addition of 1ul conditioned medium or assay buffer using two separate tips of Flying Reagent Dispenser (FRD, Aurora Discovery, San Diego, CA). The assay plates were incubated at 37C and 5% CO2 for 24hr. For viability read, after 23hr of compound treatment, 1uL of CellTiter-Fluor reagent (Promega Corporation, Madison, WI) was added to each well of the assay plates using Flying Reagent Dispenser (FRD, Aurora Discovery, San Diego, CA) and incubated the assay plates at 37C for 1hr. The fluorescence signal was quantified using a ViewLux plate reader (Perkin Elmer, Shelton, CT).
Turning to `C1CCC(C2CCCCC2)CC1`, the Potency result is “inactive”.

`CCOP(=S)(OCC)SCSP(=S)(OCC)OCC`: the Potency entry is “inactive”. On the same count and under the same terms, the same measure for `CCOP(=S)(OCC)Oc1ncn(-c2ccccc2)n1`: “inactive”; for `C[N+](C)=CCl`: “inactive”.

With `O=S(=O)(O)C(F)(F)C(F)(F)C(F)(F)C(F)(F)C(F)(F)C(F)(F)F`, the Potency entry was “inactive”. Consider `CC1=C(C(=O)O)N2C(=O)[C@@H](N)[C@H]2SC1`, for which the viability change, negative = cytotoxic was 2.83% [at 19 µM] (inactive). On to `CCOC(=O)CP(=O)(OCC)OCC`, for which the Potency entry was “inactive”. On to `[Cl][Sn]([Cl])([Cl])[Cl]`, for which the Potency entry was “inactive”.

Regarding `OCCBr`, the Potency result was “inactive”. As for `Cc1ccccc1CO[C@@H]1C[C@@]2(C(C)C)CC[C@]1(C)O2`, the Potency entry is “inactive”. Consider `O=C(O)c1ccc2[nH]cc(CCCCN3CC=C(c4ccccc4)CC3)c2c1`, for which the Potency result was “inactive”. Still for that read-out and setting: the same measure for `CCCCP(CCCC)CCCC`: “inactive”. On the same count and under the same terms, the entry for `CCC(=O)C(CCN(C)C)(c1ccccc1)c1ccccc1` is “inactive”; for `O=[N+]([O-])c1cccc2c([N+](=O)[O-])cccc12` it is “inactive”. On the same count and under the same terms, the same measure for `CCOc1nc(C(Cl)(Cl)Cl)ns1`: “inactive”. In the case of `C[N+](=O)[O-]`, the Potency result is “inactive”.

On to `Cc1coc2c1CCC(C)C2` (stereo not given), for which the Potency result is “inactive”.

In the case of `CC(=O)CC(c1ccc(Cl)cc1)c1c(O)c2ccccc2oc1=O` (stereo not given), the Potency entry is “inactive”. With `O=C(O)c1cccc(Cl)c1`, the Potency entry is “inactive”.

Regarding `N#CC(Cl)(Cl)Cl`, the Potency result was “inactive”.

Take `COc1cc(C[C@@H](C)N)c(OC)cc1C`: the Potency result was “inactive”. In the case of `CNC(=O)O/N=C(\C)SC`, the Potency entry is “inactive”. On the same count and under the same terms, the same measure for `CCCCOP(=O)(O)OCCCC`: “inactive”; for `Nc1cc(Cl)ccc1O`: 29.6 µM (active). Same read-out and setting: the entry for `CCCCC(=O)Cl` is “inactive”.

Consider `COC(=O)C(C)Oc1ccc(Oc2ccc(Cl)cc2Cl)cc1` (stereo not given), for which the Potency result is “inactive”. The same measure, in the same setting: the entry for `COc1cc(OC)nc(Oc2cccc(Oc3nc(OC)cc(OC)n3)c2C(=O)O)n1` is “inactive”.

Turning to `O=[N+]([O-])c1cccc2cccnc12`, the Potency result is “inactive”. With `O=C1OC(=O)C2C1C1(Cl)C(Cl)=C(Cl)C2(Cl)C1(Cl)Cl` (stereo not given), the Potency result is “inactive”. The same measure, in the same setting: the same measure for `CCC(=O)c1ccccc1`: “inactive”; for `CC(C=O)Cc1ccc2c(c1)OCO2` (stereo not given): “inactive”; for `O=[N+]([O-])c1ccc2c3c(cccc13)CC2`: “inactive”. Same read-out and setting: the same measure for `COC(=O)COc1ccc(Cl)cc1Cl`: “inactive”. For `COP(=S)(OC)Oc1c(Cl)cc(C)cc1Cl`, the Potency result was “inactive”. Still for that read-out and setting: the entry for `CCOP(=S)(OCC)SCSc1ccc(Cl)cc1` is “inactive”; for `CCN(CC)c1nc(C)cc(OP(=S)(OC)OC)n1` it is “inactive”. Same read-out and setting: the entry for `O=CNC(N1CCN(C(NC=O)C(Cl)(Cl)Cl)CC1)C(Cl)(Cl)Cl` (stereo not given) is “inactive”. For `Nc1cnn(-c2ccccc2)c(=O)c1Cl`, the Potency entry was “inactive”.

For `COc1cccc2c1cc([N+](=O)[O-])c1c(C(=O)O)cc3c(c12)OCO3`, the Potency is 12.2 µM (active). For the compound `c1coc(-c2nc3ccccc3[nH]2)c1`, the Potency result was “inactive”.

The values are drawn from PubChem BioAssay (Tox21).
